From PubChem BioAssay (NCATS)
Records with an inconclusive call do not appear. Unless noted, calls come from the whole dose curve; as a rule, active = well fitted curve in either direction with a large enough effect (not every such curve was filed as active); inconclusive = small, poorly fitted or top-dose-only effect, or another doubt; inactive = flat fitted curve, though single readings scatter.

Assays:
[1] = AP1 Signaling Pathway (AID 357); details: ME-180 AP-1-bla reporter, EGF-induced, beta-lactamase ratio, 5 h; at 17.2 µM (top of the series) unless noted;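 note: ME-180 reporter cells stimulated with EGF at its EC50 level; % is set by controls: 0 for no effect and ±100 for the full control effect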
Summary of the method: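 In this screen, ME-180 cells in Opti-MEM with 0.5% dialyzed FBS received EC50 EGF and compound titrations for 5 h. AP-1 reporter beta-lactamase was detected via CCF4 ratio, giving AC50 for positive and negative modulators.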

[2] = Stat Signaling Pathway (AID 446); details: ME-180 (cervical carcinoma) SIE beta-lactamase reporter, IL-6 stimulated, 5 h; at 17.2 µM (top of the series) unless noted;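 note: ME-180 cervical cancer cells given 40 pM IL-6 alongside compound; SIE-controlled beta-lactamase reporter measured as 460/530 nm FRET emission ratio; % is set by controls: 0 for no effect and ±100 for the full control effect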
Summary of the method: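 Emission at 460 and 530 nm (excitation 405 nm) reports SIE-controlled beta-lactamase in ME-180 cells. Cells received compound with 40 pM IL-6 for 5 hrs at 37 C; data scaled between 300 pM IL-6 and 125 nM JAK-inhibitor controls.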

[3] = target: Glucocorticoid receptor (Homo sapiens) (UniProt P04150); assay: GR-GFP Redistribution (AID 450;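 active = compounds whose dose series gives a full or clear partial fitted curve of increased nuclear translocation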; note: potency is the fitted concentration of half-maximal effect)
Chain of Glucocorticoid receptor (Homo sapiens) (P04150 whole entry, looked up): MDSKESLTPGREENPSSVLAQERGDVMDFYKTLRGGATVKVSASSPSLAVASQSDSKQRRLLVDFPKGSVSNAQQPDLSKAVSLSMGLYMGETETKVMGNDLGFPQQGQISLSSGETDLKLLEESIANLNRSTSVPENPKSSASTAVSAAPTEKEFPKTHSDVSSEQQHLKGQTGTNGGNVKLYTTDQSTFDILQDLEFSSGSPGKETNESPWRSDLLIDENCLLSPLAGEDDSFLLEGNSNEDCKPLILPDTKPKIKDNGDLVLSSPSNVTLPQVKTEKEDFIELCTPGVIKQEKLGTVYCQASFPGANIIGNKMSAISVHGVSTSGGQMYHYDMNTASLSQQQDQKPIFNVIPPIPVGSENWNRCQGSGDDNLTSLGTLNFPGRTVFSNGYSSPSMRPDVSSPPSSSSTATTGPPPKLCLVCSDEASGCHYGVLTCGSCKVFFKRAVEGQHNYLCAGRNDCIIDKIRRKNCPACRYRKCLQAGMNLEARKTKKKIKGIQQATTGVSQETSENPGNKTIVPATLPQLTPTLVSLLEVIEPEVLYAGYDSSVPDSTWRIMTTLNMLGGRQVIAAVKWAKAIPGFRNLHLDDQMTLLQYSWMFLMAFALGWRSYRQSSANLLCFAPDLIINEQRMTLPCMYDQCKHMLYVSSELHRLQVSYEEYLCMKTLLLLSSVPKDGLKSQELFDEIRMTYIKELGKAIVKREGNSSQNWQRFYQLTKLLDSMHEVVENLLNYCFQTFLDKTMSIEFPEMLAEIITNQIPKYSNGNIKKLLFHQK

CCOC(=O)C1CCN(c2nc3ccccc3nc2C(C#N)C(=O)OC(C)COC)CC1 (configuration not stated)
inactive: activity change, negative = inhibition [1] -6.33% | activity, negative = inhibition [2] -12.7% | Potency [3] > 20.6 µM

COC(=O)CN(c1nc(C)c(Cl)c(OC)n1)S(=O)(=O)c1ccc(C)cc1
inactive: activity change, negative = inhibition [1] 6.71% | activity, negative = inhibition [2] 3.43% | Potency [3] > 20.6 µM

CC(C)(C)c1cccc(/C=N/O)c1O
inactive: activity change, negative = inhibition [1] -17.8% | activity, negative = inhibition [2] -5.38% | Potency [3] > 20.6 µM

CC(C)c1nc2sc3c(c2c(=O)o1)CCCC3
inactive: activity change, negative = inhibition [1] -7.93% | activity, negative = inhibition [2] 2.63% | Potency [3] > 20.6 µM
